# Laboratory results from ChEMBL document CHEMBL1961873, “Compounds: GSK PKIS; Assays: Nanosyn kinase panel” (2012).
# Experiments:
# [1] = molecular target: Sphingosine kinase 1 (Homo sapiens) (UniProt Q9NYA1); settings: at 1 µM;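 note: mean SPHK1 inhibition value reported from the GSK PKIS kinase panel screen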
# [2] = molecular target: T1, Sphingosine kinase 2 (Homo sapiens) (UniProt Q9NRA0); settings: at 0.1 µM
# T1 sequence (whole entry): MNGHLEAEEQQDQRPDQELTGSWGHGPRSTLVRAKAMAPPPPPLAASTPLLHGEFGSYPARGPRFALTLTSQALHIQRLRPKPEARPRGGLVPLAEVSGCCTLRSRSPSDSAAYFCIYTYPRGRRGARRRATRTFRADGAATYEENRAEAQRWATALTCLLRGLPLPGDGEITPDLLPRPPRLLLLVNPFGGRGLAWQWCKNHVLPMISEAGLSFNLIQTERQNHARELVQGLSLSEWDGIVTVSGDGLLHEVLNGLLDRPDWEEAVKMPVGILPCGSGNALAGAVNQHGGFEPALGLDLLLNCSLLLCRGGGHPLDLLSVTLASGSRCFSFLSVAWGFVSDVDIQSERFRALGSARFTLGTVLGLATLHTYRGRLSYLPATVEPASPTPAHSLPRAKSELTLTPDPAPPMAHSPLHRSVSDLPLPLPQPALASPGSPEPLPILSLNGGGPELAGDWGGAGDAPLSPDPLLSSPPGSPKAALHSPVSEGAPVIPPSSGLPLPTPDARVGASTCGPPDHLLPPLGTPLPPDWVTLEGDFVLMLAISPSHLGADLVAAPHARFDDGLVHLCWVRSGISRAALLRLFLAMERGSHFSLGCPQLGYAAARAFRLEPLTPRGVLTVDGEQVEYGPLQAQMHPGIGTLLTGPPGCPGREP
# [3] = molecular target: T1, Sphingosine kinase 2 (Homo sapiens); settings: at 1 µM
# [4] = molecular target: Casein kinase II subunit alpha (Homo sapiens) (UniProt P68400); settings: at 0.1 µM
# [5] = molecular target: Casein kinase II subunit alpha (Homo sapiens) (UniProt P68400); settings: at 1 µM
# [6] = molecular target: T2, Inhibitor of nuclear factor kappa-B kinase subunit alpha (Homo sapiens) (UniProt O15111); settings: at 0.1 µM
# T2 sequence (whole entry): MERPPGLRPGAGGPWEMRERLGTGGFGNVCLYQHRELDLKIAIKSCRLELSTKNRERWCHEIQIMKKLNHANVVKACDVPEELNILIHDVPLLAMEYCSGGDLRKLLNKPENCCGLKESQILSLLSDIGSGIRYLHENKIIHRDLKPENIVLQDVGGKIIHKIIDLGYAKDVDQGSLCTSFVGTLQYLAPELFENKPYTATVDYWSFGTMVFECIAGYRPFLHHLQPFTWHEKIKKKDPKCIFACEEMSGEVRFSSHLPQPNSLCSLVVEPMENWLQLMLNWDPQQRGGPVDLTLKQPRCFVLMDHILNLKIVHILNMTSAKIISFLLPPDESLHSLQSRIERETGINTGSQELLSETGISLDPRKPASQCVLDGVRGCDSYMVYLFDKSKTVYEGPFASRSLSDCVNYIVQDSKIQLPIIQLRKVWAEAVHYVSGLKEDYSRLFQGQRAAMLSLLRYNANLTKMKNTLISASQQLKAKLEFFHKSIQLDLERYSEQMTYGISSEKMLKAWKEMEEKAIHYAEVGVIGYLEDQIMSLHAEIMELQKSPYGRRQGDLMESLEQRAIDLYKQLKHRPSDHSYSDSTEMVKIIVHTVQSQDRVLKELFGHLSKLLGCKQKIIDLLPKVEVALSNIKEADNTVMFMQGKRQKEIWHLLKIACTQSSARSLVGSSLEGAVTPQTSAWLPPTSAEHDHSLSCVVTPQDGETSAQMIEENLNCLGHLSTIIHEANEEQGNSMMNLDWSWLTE
# [7] = molecular target: T2, Inhibitor of nuclear factor kappa-B kinase subunit alpha (Homo sapiens); settings: at 1 µM
# [8] = molecular target: T3, Inhibitor of nuclear factor kappa-B kinase subunit beta (Homo sapiens) (UniProt O14920); settings: at 0.1 µM
# T3 sequence (whole entry): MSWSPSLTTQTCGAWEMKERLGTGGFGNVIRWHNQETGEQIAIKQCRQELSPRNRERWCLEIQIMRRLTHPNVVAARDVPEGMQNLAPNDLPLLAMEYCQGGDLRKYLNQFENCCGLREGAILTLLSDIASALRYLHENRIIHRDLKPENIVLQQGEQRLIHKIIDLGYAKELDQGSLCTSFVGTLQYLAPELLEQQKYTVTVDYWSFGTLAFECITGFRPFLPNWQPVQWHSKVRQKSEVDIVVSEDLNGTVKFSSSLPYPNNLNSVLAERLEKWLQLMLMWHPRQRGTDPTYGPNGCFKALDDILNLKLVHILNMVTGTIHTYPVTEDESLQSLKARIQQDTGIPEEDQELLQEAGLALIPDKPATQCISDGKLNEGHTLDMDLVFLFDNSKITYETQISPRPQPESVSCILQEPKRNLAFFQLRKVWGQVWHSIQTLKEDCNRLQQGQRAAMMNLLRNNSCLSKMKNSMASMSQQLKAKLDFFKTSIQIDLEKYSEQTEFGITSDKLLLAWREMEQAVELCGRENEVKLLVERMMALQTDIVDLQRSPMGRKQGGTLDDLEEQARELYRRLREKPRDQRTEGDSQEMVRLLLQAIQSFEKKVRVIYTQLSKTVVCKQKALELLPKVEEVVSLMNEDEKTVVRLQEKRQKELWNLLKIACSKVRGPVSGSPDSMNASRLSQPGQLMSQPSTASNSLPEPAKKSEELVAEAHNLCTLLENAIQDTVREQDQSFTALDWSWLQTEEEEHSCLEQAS
# [9] = molecular target: T3, Inhibitor of nuclear factor kappa-B kinase subunit beta (Homo sapiens); settings: at 1 µM
# [10] = molecular target: T4, Inhibitor of nuclear factor kappa-B kinase subunit epsilon (Homo sapiens) (UniProt Q14164); settings: at 0.1 µM
# T4 sequence (whole entry): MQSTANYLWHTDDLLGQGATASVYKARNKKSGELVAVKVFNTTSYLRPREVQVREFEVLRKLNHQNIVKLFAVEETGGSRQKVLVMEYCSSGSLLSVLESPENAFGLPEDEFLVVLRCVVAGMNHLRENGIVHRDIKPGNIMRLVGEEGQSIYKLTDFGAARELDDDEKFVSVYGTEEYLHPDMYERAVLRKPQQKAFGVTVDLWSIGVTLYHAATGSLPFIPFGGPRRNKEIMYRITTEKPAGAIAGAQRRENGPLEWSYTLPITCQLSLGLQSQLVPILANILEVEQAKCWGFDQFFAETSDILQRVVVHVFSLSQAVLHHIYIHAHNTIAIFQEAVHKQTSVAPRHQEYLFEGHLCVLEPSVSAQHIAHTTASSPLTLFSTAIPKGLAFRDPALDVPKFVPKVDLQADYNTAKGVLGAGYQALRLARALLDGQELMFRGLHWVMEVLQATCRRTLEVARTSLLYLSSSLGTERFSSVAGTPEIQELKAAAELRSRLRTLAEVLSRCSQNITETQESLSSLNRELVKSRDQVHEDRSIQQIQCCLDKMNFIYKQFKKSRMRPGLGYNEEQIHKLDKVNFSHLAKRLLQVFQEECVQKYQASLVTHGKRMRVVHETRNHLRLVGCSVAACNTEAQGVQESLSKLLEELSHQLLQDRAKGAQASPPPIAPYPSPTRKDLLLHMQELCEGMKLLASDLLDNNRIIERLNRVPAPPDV
# [11] = molecular target: T4, Inhibitor of nuclear factor kappa-B kinase subunit epsilon (Homo sapiens); settings: at 1 µM
# [12] = molecular target: T5, Serine/threonine-protein kinase Nek1 (Homo sapiens) (UniProt Q96PY6); settings: at 0.1 µM
# T5 sequence (whole entry): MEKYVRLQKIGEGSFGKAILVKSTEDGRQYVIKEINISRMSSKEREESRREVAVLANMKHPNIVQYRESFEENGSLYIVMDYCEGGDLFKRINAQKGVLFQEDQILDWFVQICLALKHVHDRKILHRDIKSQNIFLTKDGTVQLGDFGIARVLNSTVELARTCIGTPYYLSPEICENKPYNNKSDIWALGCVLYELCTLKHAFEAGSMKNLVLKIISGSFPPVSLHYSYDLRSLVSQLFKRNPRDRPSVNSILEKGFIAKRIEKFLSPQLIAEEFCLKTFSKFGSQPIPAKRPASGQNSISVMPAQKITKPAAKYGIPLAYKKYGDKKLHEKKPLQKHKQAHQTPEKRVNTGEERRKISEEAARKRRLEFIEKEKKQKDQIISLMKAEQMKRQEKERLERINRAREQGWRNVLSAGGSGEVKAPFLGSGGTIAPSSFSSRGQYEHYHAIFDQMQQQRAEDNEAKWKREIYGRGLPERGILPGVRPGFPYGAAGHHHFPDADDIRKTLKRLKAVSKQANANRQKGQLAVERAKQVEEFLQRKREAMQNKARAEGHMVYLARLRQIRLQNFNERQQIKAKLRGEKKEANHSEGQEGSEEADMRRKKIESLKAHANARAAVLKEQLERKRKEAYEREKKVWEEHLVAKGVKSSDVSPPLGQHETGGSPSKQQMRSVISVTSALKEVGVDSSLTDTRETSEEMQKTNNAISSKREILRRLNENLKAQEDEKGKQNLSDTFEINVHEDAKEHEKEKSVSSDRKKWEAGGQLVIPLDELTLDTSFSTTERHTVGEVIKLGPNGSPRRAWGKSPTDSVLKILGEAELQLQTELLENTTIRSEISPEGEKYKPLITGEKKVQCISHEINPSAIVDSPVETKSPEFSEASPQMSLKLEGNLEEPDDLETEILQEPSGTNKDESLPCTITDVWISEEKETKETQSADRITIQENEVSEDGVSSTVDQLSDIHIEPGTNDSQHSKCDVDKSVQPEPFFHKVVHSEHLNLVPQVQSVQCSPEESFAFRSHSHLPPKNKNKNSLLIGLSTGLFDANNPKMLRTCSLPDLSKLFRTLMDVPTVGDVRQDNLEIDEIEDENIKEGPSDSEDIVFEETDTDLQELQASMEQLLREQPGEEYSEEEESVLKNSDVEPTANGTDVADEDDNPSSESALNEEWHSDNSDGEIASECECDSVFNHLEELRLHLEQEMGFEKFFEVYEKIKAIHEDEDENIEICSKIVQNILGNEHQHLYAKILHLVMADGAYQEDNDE
# [13] = molecular target: T5, Serine/threonine-protein kinase Nek1 (Homo sapiens); settings: at 1 µM
# [14] = molecular target: T6, Serine/threonine-protein kinase Nek2 (Homo sapiens) (UniProt P51955); settings: at 0.1 µM
# T6 sequence (whole entry): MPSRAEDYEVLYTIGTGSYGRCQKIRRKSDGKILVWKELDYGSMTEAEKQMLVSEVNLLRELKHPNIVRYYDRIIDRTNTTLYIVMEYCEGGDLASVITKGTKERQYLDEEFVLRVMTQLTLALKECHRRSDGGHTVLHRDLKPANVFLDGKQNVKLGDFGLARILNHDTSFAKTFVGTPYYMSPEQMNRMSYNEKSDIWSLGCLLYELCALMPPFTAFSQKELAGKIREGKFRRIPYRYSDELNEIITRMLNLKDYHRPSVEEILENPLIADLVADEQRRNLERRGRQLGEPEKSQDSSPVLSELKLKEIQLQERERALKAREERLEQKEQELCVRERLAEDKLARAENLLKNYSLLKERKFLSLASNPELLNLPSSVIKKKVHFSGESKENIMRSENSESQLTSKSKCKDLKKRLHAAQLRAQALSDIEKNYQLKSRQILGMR
# [15] = molecular target: T6, Serine/threonine-protein kinase Nek2 (Homo sapiens); settings: at 1 µM
# [16] = molecular target: Serine/threonine-protein kinase Nek6 (Homo sapiens) (UniProt Q9HC98); settings: at 0.1 µM
# [17] = molecular target: Serine/threonine-protein kinase Nek6 (Homo sapiens) (UniProt Q9HC98); settings: at 1 µM
# [18] = molecular target: Serine/threonine-protein kinase Nek7 (Homo sapiens) (UniProt Q8TDX7); settings: at 0.1 µM
# [19] = molecular target: Serine/threonine-protein kinase Nek7 (Homo sapiens) (UniProt Q8TDX7); settings: at 1 µM
# [20] = molecular target: T7, Serine/threonine-protein kinase Nek9 (Homo sapiens) (UniProt Q8TD19); settings: at 0.1 µM;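 note: reported value is the mean percent inhibition of NEK9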
# T7 sequence (whole entry): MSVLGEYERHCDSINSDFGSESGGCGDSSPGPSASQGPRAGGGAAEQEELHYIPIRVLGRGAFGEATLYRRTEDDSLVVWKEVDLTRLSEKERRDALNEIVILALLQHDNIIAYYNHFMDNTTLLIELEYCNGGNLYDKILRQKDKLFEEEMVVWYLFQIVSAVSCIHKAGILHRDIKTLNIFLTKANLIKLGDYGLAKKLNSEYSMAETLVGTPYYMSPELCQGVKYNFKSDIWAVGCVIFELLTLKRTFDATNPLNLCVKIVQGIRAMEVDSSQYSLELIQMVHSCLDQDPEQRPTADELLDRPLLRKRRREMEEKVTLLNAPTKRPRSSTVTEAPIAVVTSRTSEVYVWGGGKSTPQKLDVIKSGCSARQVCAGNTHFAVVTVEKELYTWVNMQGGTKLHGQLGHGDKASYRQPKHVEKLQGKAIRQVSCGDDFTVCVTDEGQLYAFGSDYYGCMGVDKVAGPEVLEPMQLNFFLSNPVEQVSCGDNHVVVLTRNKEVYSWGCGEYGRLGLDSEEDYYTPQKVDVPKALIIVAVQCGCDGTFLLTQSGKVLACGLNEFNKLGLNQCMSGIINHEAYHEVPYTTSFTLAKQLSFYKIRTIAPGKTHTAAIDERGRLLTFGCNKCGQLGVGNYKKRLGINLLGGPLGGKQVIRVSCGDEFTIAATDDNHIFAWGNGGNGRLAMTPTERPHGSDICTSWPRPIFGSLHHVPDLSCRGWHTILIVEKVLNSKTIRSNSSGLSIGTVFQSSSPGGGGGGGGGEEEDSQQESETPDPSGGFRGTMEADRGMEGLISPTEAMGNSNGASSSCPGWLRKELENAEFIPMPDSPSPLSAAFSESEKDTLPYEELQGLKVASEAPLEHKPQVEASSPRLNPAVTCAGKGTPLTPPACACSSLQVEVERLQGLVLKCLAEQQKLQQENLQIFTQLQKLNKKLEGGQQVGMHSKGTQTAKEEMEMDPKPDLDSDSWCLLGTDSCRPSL
# Sequence of Serine/threonine-protein kinase Nek6 (Homo sapiens) (Q9HC98 whole entry): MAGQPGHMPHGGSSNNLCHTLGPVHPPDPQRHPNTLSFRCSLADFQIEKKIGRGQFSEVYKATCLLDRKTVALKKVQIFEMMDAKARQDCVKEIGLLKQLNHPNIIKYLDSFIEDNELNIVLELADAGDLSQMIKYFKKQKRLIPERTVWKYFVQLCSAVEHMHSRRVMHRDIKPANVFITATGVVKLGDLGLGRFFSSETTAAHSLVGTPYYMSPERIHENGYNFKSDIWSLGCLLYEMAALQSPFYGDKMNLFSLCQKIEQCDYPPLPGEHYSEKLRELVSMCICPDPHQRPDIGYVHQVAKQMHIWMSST
# Sequence of Casein kinase II subunit alpha (Homo sapiens) (P68400 whole entry, looked up): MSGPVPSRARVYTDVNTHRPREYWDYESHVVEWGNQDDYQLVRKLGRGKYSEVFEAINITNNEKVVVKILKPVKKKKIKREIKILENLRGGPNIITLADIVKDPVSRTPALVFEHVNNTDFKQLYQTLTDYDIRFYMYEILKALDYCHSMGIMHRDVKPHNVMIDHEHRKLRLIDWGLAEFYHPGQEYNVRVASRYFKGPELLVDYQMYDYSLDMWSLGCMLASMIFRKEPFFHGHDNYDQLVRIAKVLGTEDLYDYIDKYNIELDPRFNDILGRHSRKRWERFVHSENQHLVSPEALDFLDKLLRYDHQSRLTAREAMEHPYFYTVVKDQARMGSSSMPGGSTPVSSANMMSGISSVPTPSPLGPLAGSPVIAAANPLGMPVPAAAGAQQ
# Sequence of Serine/threonine-protein kinase Nek7 (Homo sapiens) (Q8TDX7 whole entry, looked up): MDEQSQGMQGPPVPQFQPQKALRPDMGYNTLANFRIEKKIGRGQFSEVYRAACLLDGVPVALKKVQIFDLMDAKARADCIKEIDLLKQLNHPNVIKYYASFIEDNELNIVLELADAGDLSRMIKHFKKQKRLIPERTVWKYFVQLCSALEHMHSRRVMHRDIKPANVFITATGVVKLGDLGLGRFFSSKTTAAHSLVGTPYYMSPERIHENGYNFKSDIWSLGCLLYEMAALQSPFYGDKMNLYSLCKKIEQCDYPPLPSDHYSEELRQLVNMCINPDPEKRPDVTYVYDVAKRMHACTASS
# Sequence of Sphingosine kinase 1 (Homo sapiens) (Q9NYA1 whole entry): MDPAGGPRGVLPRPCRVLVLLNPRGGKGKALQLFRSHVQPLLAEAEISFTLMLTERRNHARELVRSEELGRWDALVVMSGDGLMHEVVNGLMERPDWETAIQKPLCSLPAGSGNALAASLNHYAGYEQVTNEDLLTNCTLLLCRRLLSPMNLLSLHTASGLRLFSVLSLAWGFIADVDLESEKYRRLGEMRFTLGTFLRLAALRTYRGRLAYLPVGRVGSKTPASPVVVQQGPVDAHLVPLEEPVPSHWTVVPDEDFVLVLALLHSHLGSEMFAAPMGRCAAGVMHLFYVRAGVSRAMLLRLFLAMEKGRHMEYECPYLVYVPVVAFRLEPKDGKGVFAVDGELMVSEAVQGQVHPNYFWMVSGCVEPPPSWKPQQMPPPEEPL
structure (smiles),measurement,setting,value
Fc1cccc(COc2ccc(Nc3ncncc3C#Cc3ccccc3)cc2Cl)c1,inhibition,[1],-2.79%
same,inhibition,[2],-1.37%
same,inhibition,[3],0.98%
same,inhibition,[4],4.56%
same,inhibition,[5],11.3%
same,inhibition,[6],6.1%
same,inhibition,[7],4.54%
same,inhibition,[8],8.5%
same,inhibition,[9],9.35%
same,inhibition,[10],7.72%
same,inhibition,[11],8.55%
same,inhibition,[12],3.31%
same,inhibition,[13],4.09%
same,inhibition,[14],5.61%
same,inhibition,[15],4.52%
same,inhibition,[16],1.91%
same,inhibition,[17],3.93%
same,inhibition,[18],2.36%
same,inhibition,[19],2.64%
same,inhibition,[20],10.8%
